Assay results taken from PubChem BioAssay (Tox21).
Where “and” joins values, the source holds several entries; their conditions need not be identical. Equal entries are not always repeated. Inconclusive results are not listed. Entries that show only a call come without a potency. The source holds several records for some structures; these can differ, active in one and inactive in another. Calls of active or inactive are those of the source. Unless noted, calls come from the whole dose curve; as a rule, active = well fitted curve in the direction sought with a large enough effect in the repeat runs; inconclusive = weak or mixed curves; inactive = no such curve, though single readings can be large; an effect the other way counts as inactive or inconclusive.

Experiments:
[1] = qHTS assay to identify small molecule agonists of the vitamin D receptor (VDR) signaling pathway - cell viability counter screen (AID 743224); note: series mostly up to about 63 µM; nearly all actives have a fitted effect of over 50% in size
Method in brief: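 Here cell health was gauged by luminescent ATP detection (CellTiter-Glo, 30 min RT) in VDR-bla cells that had been incubated with test compounds for 16 h at 37C and 5% CO2.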

[2] = qHTS assay to identify small molecule antagonists of the vitamin D receptor (VDR) signaling pathway - cell viability counter screen (AID 743225); note: nearly all actives have a fitted effect of over 50% in size
Method in brief: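 Cells (VDR-UAS-bla HEK 293T) are plated, rested 4 h at 37C, dosed with compound and 3 nM final 1-alpha,25-dihydroxy vitamin D3, and incubated 16 h. Viability is taken from CellTiter-Glo luminescence in the reporter wells.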

[3] = qHTS assay to identify small molecule agonists of the NFkB signaling pathway (AID 1159509; active = well fitted curve in the direction sought with a large enough effect in the signal ratio in the repeat runs, not every such curve was filed as active; the % refers to the signal ratio; note: series mostly up to about 61 µM)
Method in brief: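 After overnight attachment, reporter cells received test compounds, DMSO or positive controls and were incubated 5 hr at 37 C. FRET substrate was then added for 1.5 hr at room temperature before dual-emission fluorescence reading.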

[4] = qHTS assay to identify small molecule agonists of the NFkB signaling pathway - cell viability counter screen (AID 1159515; calls by dose curve; note: series mostly up to about 61 µM; nearly all actives have a fitted effect of over 55% in size)
Method in brief: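 5 hr compound treatment of NFkB-bla ME-180 cells (2,000/well, seeded overnight beforehand), followed by reporter substrate for 1.5 hr. CellTiter-Glo added afterward; luminescence after 30 min RT.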

[5] = qHTS assay to identify small molecule agonists of the endoplasmic reticulum stress response signaling pathway (AID 1159516; active = well fitted activation curve with a large enough effect in the signal ratio in the repeat runs, not every such curve was filed as active; the % refers to the signal ratio)
Method in brief: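 Reporter HeLa cells (ESRE-beta-lactamase) underwent 5 hr compound incubation at 37 C and 5% CO2 in quantitative HTS format. Detection followed 2 hr of FRET substrate loading at room temperature.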

[6] = qHTS assay to identify small molecule agonists of the endoplasmic reticulum stress response signaling pathway - cell viability counter screen (AID 1159517; calls by dose curve;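 note: HeLa cells carrying an ER stress response element beta-lactamase reporter; series mostly up to about 61 µM; nearly all actives have a fitted effect of over 50% in size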)
Method in brief: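 Luminescence readout: CellTiter-Glo, 30 min RT, same wells as the ESRE-bla reporter read. HeLa ESRE-bla, 1,500 cells/well, o/n 37 C; cpd 5 hr 37 C/5% CO2.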

[7] = qHTS assay to identify small molecule antagonists of the retinoid-related orphan receptor gamma (ROR-gamma) signaling pathway - cell viability counter screen (AID 1159520); note: nearly all actives have a fitted effect of over 50% in size
Method in brief: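 Tet-on ROR gamma CHO cells (1,000/well) were plated 4 hr, given compounds in DMSO for 2 hr at 37 C, then induced with 1 uM final doxycycline for 16 hr. Viability was read as ATP by CellTiter-Glo luminescence after 30 min.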

[8] = molecular target: Nuclear receptor ROR-gamma (Homo sapiens) (UniProt P51449); assay: qHTS assay to identify small molecule antagonists of the retinoid-related orphan receptor gamma (ROR-gamma) signaling pathway (AID 1159521)
Method in brief: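 RORγ antagonism is scored from reduced reporter luminescence in Tet-on CHO cells. Induction used 1 uM final doxycycline hyclate for 16 h at 37 C, following a 2 h compound exposure.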

[9] = qHTS assay to identify small molecule agonists of the AP-1 signaling pathway - cell viability counter screen (AID 1159525; calls by dose curve; note: nearly all actives have a fitted effect of over 55% in size)
Method in brief: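 ME-180 AP-1-bla, 2500 cells/well, Opti-MEM + 0.5% dialyzed FBS; overnight 37 °C; cpd 15-pt titration, 5 h 37 °C; CellTiter-Glo 30 min RT; luminescence read; normalised to TOAB and DMSO controls.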

[10] = qHTS assay to identify small molecule agonists of the AP-1 signaling pathway (AID 1159526; calls by dose curve)
[11] = qHTS assay to identify small molecule agonists of the RXR signaling pathway - cell viability counter screen (AID 1159529)
Method in brief: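 Cell viability is measured by CellTiter-Glo luminescence, 30 min at room temperature, in wells already read for beta-lactamase. Engineered HEK 293T cells (RXR-alpha-UAS-bla) are dosed 16 hr at 37 C. Tetraoctyl ammonium bromide serves as positive control.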

[12] = qHTS assay to identify small molecule antagonists of the retinoid acid receptor (RAR) signaling pathway - cell viability counter screen (AID 1159551); note: nearly all actives have a fitted effect of over 35% in size
Method in brief: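 Seed C3RL4 cells; next day add compound, then retinol to 1 uM final; incubate 6 h at 37 C; add CellTiter-Glo; read luminescence after 30 min at RT.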

[13] = qHTS assay to identify small molecule antagonists of the retinoic acid receptor (RAR) signaling pathway (AID 1159552; note: nearly all actives have a fitted effect of over 50% in size)
Method in brief: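 Quantitative HTS in C3RL4 RARE-luciferase reporter cells. Compounds were added with 1 uM (final) retinol; luminescence was read after 6 hr.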

[14] = qHTS assay to identify small molecule agonists of the retinoic acid receptor (RAR) signaling pathway (AID 1159553); note: potency is the fitted concentration of half-maximal effect
Method in brief: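 Activation of retinol signaling was monitored via a RARE luciferase reporter in C3RL4 cells. After 6 hr compound treatment at 37 C, detection reagent was added for 30 min at room temperature before luminescence reading.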

[15] = molecular target: Retinoic acid receptor RXR-alpha (Homo sapiens) (UniProt P19793); assay: qHTS assay to identify small molecule agonists of the RXR signaling pathway (AID 1159527; calls by dose curve; note: nearly all actives have a fitted effect of over 35% in size; note: potency is the fitted concentration of half-maximal effect)
Retinoic acid receptor RXR-alpha (Homo sapiens), sequence (P19793 whole entry, looked up): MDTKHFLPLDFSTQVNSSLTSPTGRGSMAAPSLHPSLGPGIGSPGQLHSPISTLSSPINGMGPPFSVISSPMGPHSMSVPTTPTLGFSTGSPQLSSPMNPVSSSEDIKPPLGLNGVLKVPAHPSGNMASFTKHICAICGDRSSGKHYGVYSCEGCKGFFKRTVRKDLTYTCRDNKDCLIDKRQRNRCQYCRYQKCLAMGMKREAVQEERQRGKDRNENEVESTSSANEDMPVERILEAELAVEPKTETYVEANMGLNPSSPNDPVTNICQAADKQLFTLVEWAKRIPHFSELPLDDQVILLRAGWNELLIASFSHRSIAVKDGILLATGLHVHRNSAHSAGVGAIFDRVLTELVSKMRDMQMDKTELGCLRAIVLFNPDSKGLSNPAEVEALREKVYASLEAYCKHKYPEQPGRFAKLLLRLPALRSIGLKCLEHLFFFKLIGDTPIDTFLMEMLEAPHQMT
Method in brief: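 qHTS of the Tox21 10K library in GeneBLAzer RXR-alpha HEK 293T cells carrying a beta-lactamase reporter […]; 16 hr treatment, 9-cis retinoic acid as agonist control, FRET read-out.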

[16] = qHTS assay to identify small molecule antagonists of the estrogen related receptor (ERR) signaling pathway - cell viability counter screen (AID 1224818);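 note: series mostly up to about 46 µM; viability measured after 17.5 h of compound exposure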
Method in brief: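 In the same ERR cell assay, compound-treated wells (17.5 h, 37 C) were multiplexed with a fluorogenic viability reagent, CellTiter-Fluor, read after 30 min to flag cytotoxic substances.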

[17] = qHTS assay to identify small molecule antagonists of the estrogen related receptor signaling pathway with the pleiotropic PPARgamma coactivator (PGC) cell viability counter screen (AID 1224822; note: series mostly up to about 46 µM)
Method in brief: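 Compounds in DMSO, with positive and negative controls, were applied to PGC/ERR cells (2,000/well) and left 17.5 h at 37 C before CellTiter-Fluor detection.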

SMILES | Potency [1] | outcome [2] | outcome [3] | outcome [4] | outcome [5] | outcome [6] | outcome [7] | Potency [8] | outcome [9] | Potency [10] | outcome [11] | outcome [12] | Potency [13] | Potency [14] | Potency [15] | outcome [16] | outcome [17]
CC[N+](=O)[O-] | inactive | inactive | inactive | inactive | inactive | inactive | inactive | inactive | inactive | inactive | inactive | inactive | inactive | inactive |  |  | 
CN(C)NC(=O)CCC(=O)O | inactive | inactive | inactive | inactive | inactive | inactive | inactive | inactive | inactive | inactive |  | inactive | inactive | inactive | inactive |  | 
Cc1cccc(N)c1C | inactive | inactive | inactive | inactive | inactive | inactive | inactive | inactive | inactive | inactive | inactive | inactive | inactive | inactive |  |  | 
Cc1ccc(O)c(C)c1 | inactive | inactive | inactive | inactive | inactive | inactive | inactive | inactive | inactive | inactive |  | inactive | inactive | inactive | inactive |  | 
C=CC(=O)OCCCCCC(C)C | inactive | inactive | inactive | inactive | inactive | inactive | inactive | inactive | inactive | inactive |  | inactive | inactive | inactive | inactive |  | 
O=P1(NCCCl)OCCCN1CCCl (stereo not given) | inactive | inactive | inactive | inactive | inactive | inactive | inactive | inactive | inactive | inactive | inactive | inactive | inactive | inactive |  |  | 
COC(=O)Nc1cccc(OC(=O)Nc2cccc(C)c2)c1 | inactive | inactive | inactive | inactive | inactive | inactive | inactive | inactive | inactive | inactive |  | inactive | inactive | 8.63 µM (active) and 19.3 µM (active) | inactive |  | 
Oc1ccc(Cl)cc1 | inactive | inactive | inactive | inactive | inactive | inactive | inactive | inactive | inactive | inactive |  | inactive | inactive | inactive | inactive |  | 
Cc1cccc(C)c1NC(=O)CN1CCCC1=O | inactive | inactive | inactive | inactive | inactive | inactive | inactive | inactive | inactive | inactive | inactive | inactive | inactive | inactive |  | inactive | inactive
CCOC(=O)CC(SP(=O)(OC)OC)C(=O)OCC (stereo not given) | inactive | inactive | inactive | inactive | inactive | inactive | inactive | inactive | inactive | inactive |  | inactive | inactive | inactive | inactive |  | 
CNC(=O)O/N=C(\SC)C(=O)N(C)C | inactive | inactive | inactive | inactive | inactive | inactive | inactive | inactive | inactive | inactive |  | inactive | inactive | inactive | inactive |  | 
OC[C@@H](O)[C@H]1O[C@@H]2O[C@H](C(Cl)(Cl)Cl)O[C@@H]2[C@H]1O | inactive | inactive | inactive | inactive | inactive | inactive | inactive | inactive | inactive | inactive |  | inactive | inactive | inactive | inactive |  | 
COc1nc(NC(C)C)nc(NC(C)C)n1 | inactive | inactive | inactive | inactive | inactive | inactive | inactive | inactive | inactive | inactive |  | inactive | inactive | inactive | inactive |  | 
CN1C(=O)CCS(=O)(=O)C1c1ccc(Cl)cc1 (stereo not given) | inactive | inactive | inactive | inactive | inactive | inactive | inactive | inactive | inactive | inactive |  | inactive | inactive | inactive | inactive | inactive | inactive
CN(C)C(=O)C(c1ccccc1)c1ccccc1 | inactive | inactive | inactive | inactive | inactive | inactive | inactive | inactive | inactive | inactive | inactive | inactive | inactive | inactive |  |  | 
Oc1c(Br)cc(Br)cc1Br | inactive | inactive | inactive | inactive | inactive | inactive | inactive | inactive | inactive | inactive | inactive | inactive | inactive | inactive |  |  | 
OCC(O)CCl (stereo not given) | inactive |  | inactive | inactive | inactive | inactive | inactive | inactive | inactive | inactive | inactive | inactive | inactive | inactive |  |  | 
N#Cc1ccccn1 | inactive | inactive | inactive | inactive | inactive | inactive | inactive | inactive | inactive | inactive |  | inactive | inactive | inactive | inactive |  | 
Clc1cnc(Oc2ccc(Oc3ncc(Cl)cc3Cl)cc2)c(Cl)c1 | inactive | inactive | inactive | inactive | inactive | inactive | inactive | inactive | inactive | inactive |  | inactive | inactive | inactive | inactive | inactive | inactive
Cc1cc(O)ccc1Cl | inactive | inactive | inactive | inactive | inactive | inactive | inactive | inactive | inactive | inactive |  | inactive | inactive | inactive | inactive and 12.3 µM (active) |  | 
